A selection: hits, their analogues and other compounds. The true share with any hit is near 22%.
Pf growth 48h: P. falciparum growth inhibition at 48 hours (one generation). P. falciparum luciferase growth in erythrocytes, 48 h. Potency, µM (doses to about 28.7 µM), actives largely listed as inhibitors. 310,000 compounds, 5.9% hits. AID 504832
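First compound was added to culture medium, then infected red cells at 0.1% parasitemia and 2% hematocrit (final). After incubation at 37 C under 5% CO2, luciferase detection reagent was dispensed and light output recorded.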
Pf growth 96h: inhibits malaria parasite growth, 96 h; P. falciparum luciferase reporter growth, 96 h; Potency, µM (top dose mostly 28.7 µM), actives largely listed as inhibitors; 320,000 compounds, 6.9% hits
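Two-generation exposure (96 h) targets delayed-death phenotype. Reporter parasites carrying integrated firefly luciferase, in red cells at 2% hematocrit and 0.05% parasitemia final, kept at 37 C, 5% CO2; luminescence loss indicates inhibition.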
LmPK inhibitor: inhibitors of Leishmania mexicana pyruvate kinase | Potency, µM (highest dose often 57.5 µM), most hits filed as inhibitors | purified LmPK, Kinase-Glo ATP luminescence, 1 h | 290,000 compounds, 0.37% hits | Q27686
Target sequence (Q27686 whole entry, looked up): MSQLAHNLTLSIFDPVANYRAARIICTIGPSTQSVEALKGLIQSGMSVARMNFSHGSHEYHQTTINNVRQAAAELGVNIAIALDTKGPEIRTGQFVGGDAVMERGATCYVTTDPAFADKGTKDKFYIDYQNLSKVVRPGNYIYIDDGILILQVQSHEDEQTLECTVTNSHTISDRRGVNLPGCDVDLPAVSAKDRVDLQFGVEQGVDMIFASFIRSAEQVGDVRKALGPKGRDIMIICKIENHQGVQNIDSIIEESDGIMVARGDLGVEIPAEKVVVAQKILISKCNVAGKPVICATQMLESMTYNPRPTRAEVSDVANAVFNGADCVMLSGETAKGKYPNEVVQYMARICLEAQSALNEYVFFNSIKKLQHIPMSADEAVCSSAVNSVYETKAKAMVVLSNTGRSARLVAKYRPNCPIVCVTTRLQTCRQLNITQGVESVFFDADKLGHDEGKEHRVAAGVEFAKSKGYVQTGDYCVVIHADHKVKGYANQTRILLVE
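Screened at intermediate enzyme activity to detect both inhibitors and activators: LmPK at 0.1 nM, with a 0.5 nM enzyme column as activation reference. PEP 0.5 mM, ADP 0.1 mM; ATP detected by luminescence after 1 h.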
Shiga inhibitor: blocks Shiga toxin action in Vero cells. Vero cells, Shiga toxin protein synthesis inhibition reporter. inhibition, % at 38.7 µM. 290,000 compounds, 9.2% hits. AID 2315; in the data active means inhibition mostly above about 28%, no sharp cut-off; inactive means mostly below about 43%
CHX counter: affects cycloheximide protein synthesis inhibition readout, counter-screen. 300,000 compounds, 12% hits. AID 2314. max response, %. cell reporter, cycloheximide protein synthesis inhibition counterscreen; in the data active means max response mostly above about 13%, no sharp cut-off; inactive means mostly below about 14%; further: read at 38.3 µM for the half of the compounds with a filed dose
A number is an active result; - = inactive; ? = inconclusive; . = no result shown; [ ] = remark or other dose. Unless noted, the call rests on the fitted dose curve; in most records, active means well fitted inhibition curve with a large enough effect; inconclusive means small, poorly fitted or top-dose-only effect, or another doubt; inactive means no such curve, though single readings can be large or run the other way.

SMILES	Pf growth 48h	Pf growth 96h	LmPK inhibitor	Shiga inhibitor	CHX counter
CN1CCN(C(=O)c2cc(C(C)(C)C)cc(C(C)(C)C)c2)CC1	-	-	-	-	-
O=C(COC(=O)/C=C/C(=O)OCC(=O)NC12CC3CC(CC(C3)C1)C2)NC12CC3CC(CC(C3)C1)C2	-	-	-	-	-
CCSC1=C(C#N)C2(CCCC2)C(C#N)=C(N)N1	9.3µM	-	-	-	-
O=C(COc1ccc2ccc(=O)oc2c1)Nc1cccc(S(=O)(=O)N2CCCCC2)c1	11.7µM	4.65µM	.	.	.
O=C(NC(=S)Nc1ccc2c(c1)C(=O)c1ccccc1C2=O)c1ccc(F)cc1	-	-	-	103.1	71.9
COc1ccc(N(CC(=O)NCc2ccc(F)cc2)C(=O)c2snc(C(N)=O)c2N)cc1	-	-	-	-	-
N#Cc1c(NC(=O)CSc2nc(N)cc(=O)[nH]2)sc2c1CCCC2	-	-	-	-	-
O=[N+]([O-])c1ccc(-c2cnc(SC(c3ccccc3)c3ccccc3)[nH]2)cc1	?	7.4µM	-	-	-
O=C(CSc1nnc(-c2cccnc2)n1-c1ccc(SC(F)F)cc1)N1CCCc2ccccc21	?	10µM	-	-	-
CCOc1ncccc1C(=O)Nc1cccc(-c2nnc3n2CCCCC3)c1	?	-	-	-	-
O=C(NCC(c1cccnc1)N1CCOCC1)Oc1ccccc1 (configuration not stated)	-	-	-	74.7	23.7
O=C(CSc1nnc(-c2ccncc2)n1Cc1ccco1)Nc1nc(-c2ccccc2)cs1	.	-	-	-	-
C=C1SC(=Nc2ccccc2Cl)N(C(=O)c2sc3ccccc3c2Cl)C12CCCCC2	5.9µM	?	-	-	25
Cc1ccn(-c2ccc(NC(=O)c3cccs3)cc2)n1	-	-	-	82.4	33.2
O=C(C1CC(c2ccc(F)cc2)=NO1)N1CCC2(CC1)OCCO2 (configuration not stated)	.	.	-	71	45
COc1ccc(CCc2nnc(CCC(=O)NCc3cnc4ccccn34)o2)cc1	-	10µM	-	-	-
Cc1nnc(SCc2nnc(-c3ccccc3Br)o2)n1-c1ccccc1	10µM	?	-	-	-
Cc1ccc(S(=O)(=O)N2CCCC(c3nc4c(nnn4Cc4ccc5c(c4)OCCO5)c(=O)[nH]3)C2)cc1 (configuration not stated)	?	?	-	-	-
CC(=O)NC12CC3CC(C1)CC(C(=O)OCC(=O)NC(=O)c1cccn1C)(C3)C2	-	.	-	-	20
CCc1ccc(OCC(=O)Nc2ccc(S(=O)(=O)N3CCCC3)cc2)c(Br)c1	13.1µM	.	-	-	-
CC(C)CCOC(=O)C1C(c2ccccc2)C(C(=O)O)C1c1ccccc1 (configuration not stated)	.	?	-	-	-
CCCCNC(=O)c1onc(CSc2ccc(Cl)cc2)c1C(=O)O	-	-	-	-	-
COc1ccc(C(=O)NCC2(c3ccccc3)CCOCC2)cc1	-	-	-	-	35.7
O=C(CN1CCCC1)N1c2ccccc2Sc2ccc(Cl)cc21	-	-	-	-	-
O=C(c1c(Cl)nc2sccn12)N(C(=O)c1c(Cl)nc2sccn12)c1ccc(Cl)cn1	.	-	-	187.3	79.7
SMILES	Pf growth 48h	Pf growth 96h	LmPK inhibitor	Shiga inhibitor	CHX counter
Cc1ccc(NC(=O)COc2ccc3c(c2)OCO3)c(Cl)c1	-	-	.	.	.
O=[N+]([O-])c1ccccc1/C=N\N1CCN(c2ccccc2)CC1	-	-	-	61	36
Fc1cccc(CSc2nc3ncccc3[nH]2)c1	?	12µM	-	94	51
Nc1ccccc1Oc1ccc2ccccc2c1	-	?	-	42	-
CN1C(=O)/C(=C/c2ccc(N3CCCCCC3)o2)C(=O)NC1=S	-	-	-	64	40
Cc1nc(SCc2cccc(F)c2)[nH]c(=O)c1C#N	-	?	-	-	-
O=C(c1cccs1)N1CCN(Cc2cccc([N+](=O)[O-])c2)CC1	-	-	-	-	-
CC1CN(c2ccc([N+](=O)[O-])c(NCCOc3ccc(Cl)cc3)c2)CC(C)N1 (configuration not stated)	?	-	-	-	-
O=C(CCNC(=O)C1CCN(S(=O)(=O)c2ccc(F)cc2)CC1)NC1CC1	-	-	-	-	-
CC(=O)Nc1cccc(Oc2ccc3c(c2)C(=O)NC3=O)c1	-	-	-	.	22.0
CCCCc1ccc(NC(=O)c2cnccn2)cc1	-	-	-	61.0	37.0
NC(Cc1ccccc1)c1nc(-c2ccccc2)no1 (configuration not stated)	-	-	-	38	30
Cc1cccc(-n2c(-c3ccncc3)n[nH]c2=S)c1C	-	-[1.15 µM]	?	-	-
COc1ccc(CN(C)C(C)C(=O)Nc2ccc(S(=O)(=O)N3CCCC3)cc2)c(OC)c1OC (configuration not stated)	7.4µM	4.1µM	-	-	-
O=C(Nc1cccc(-n2cnnn2)c1)c1cccs1	-	?	-	-	-
COc1ccc(/C=c2\s/c(=C/C(=O)c3ccc(C)cc3)[nH]c2=O)cc1OC	-	?	-	-	-
CC(NC(=O)C1CC1)C(c1cccs1)N1CCOCC1 (configuration not stated)	-	-	-	-	-
O=C1/C(=C/c2ccccn2)SC(=S)N1c1ccc(O)cc1	-	-	-	67	30
CCC1(CC)C(=O)C2=C3C1[C@H](C(=O)OC)C=C(C(=O)OC)C[C@H]3[C@H]1C(=O)N(CC(=O)OC)C(=O)[C@H]1[C@H]2C (some centres not stated)	.	.	.	-	-
CCn1c(O)c(N=Nc2ccc3ccccc3n2)c2ccccc21	-	-	-	81	39
CCC(c1nnnn1Cc1ccco1)N1CCN(c2cc(Cl)ccc2C)CC1 (configuration not stated)	?	1.5µM	-	-	-
COc1ccc(NC(=O)c2ccc(C)cc2)c(OC)c1	-	-	-	96	50
Cc1ccc(S(=O)(=O)N2Cc3ccccc3CC2C(=O)NC(C)(C)C)cc1 (configuration not stated)	-	12µM	-	-	-
Cc1c(C(=O)N2CCC(C)CC2)oc2ccc3c(c12)C(O)CC1(CCCCC1)O3 (configuration not stated)	-	-	-	-	-
N/C(=N\OC(=O)COc1ccc(Br)cc1)c1cccnc1	-	-	-	-	-
SMILES	Pf growth 48h	Pf growth 96h	LmPK inhibitor	Shiga inhibitor	CHX counter
CCNC(=S)NNC(=O)c1cc(Br)cs1	-	-	-	-	-
Cc1ccc2[nH]c(=O)c(CN(Cc3nnnn3Cc3ccccc3)C3CCCC3)cc2c1	13.1µM	-	-	-	-
CC(=O)N1c2ccc(S(=O)(=O)N3CCC(C(=O)NCc4ccccc4Cl)CC3)cc2CC1C (configuration not stated)	?	9.3µM	-	-	-
COc1ccccc1CN1CC(C(=O)NCCC2=CCCCC2)CCC1=O (configuration not stated)	-	?	-	-	-
CCOc1cccc2sc(=NC(=O)CCS(=O)(=O)c3ccccc3)n(CC)c12	?	?	-	-	-
CC(OC(=O)Cn1cnc2c1c(=O)n(C)c(=O)n2C)C(=O)N(C)c1ccccc1 (configuration not stated)	-	-	.	.	.
CCOc1ccc(-n2c(SCc3cc(=O)oc4cc(C)ccc34)nnc2-c2cccnc2)cc1	?	?	-	-	-
CCN(CC)C(=O)Cn1cnc2sc(C(=O)NCCCN3CCOCC3)c(C)c2c1=O	-	-	-	-	-
